# Reference: PubChem BioAssay AID1259318 (Sanford-Burnham Center for Chemical Genomics, 2017)
# Out of some 370,000 compounds screened, about 3,000 (0.81%) were called active. Only a selection was taken, and actives are over-represented in it overall. A number with no mark means an inactive call.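 Rule for the calls: active = activity above about 14% (limit read from the data; passing the limit was not always enough); inactive = the rest.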
# Target: Nuclear receptor subfamily 1 group D member 1 (Homo sapiens) (UniProt P20393)
# Test: modulators of Rev-erb alpha DNA binding, primary screen, biochemical, FITC-DNA, fluorescence polarization, uHTS (AID 1259318);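 note: 0% = DMSO wells with 35 nM protein and 100% = DMSO wells with 750 nM protein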
# Conditions: Rev-erbα–FITC-DNA binding, 90 min, at 10 µM, stronger effect = higher value
# Sequence of Nuclear receptor subfamily 1 group D member 1 (Homo sapiens) (P20393 whole entry, looked up): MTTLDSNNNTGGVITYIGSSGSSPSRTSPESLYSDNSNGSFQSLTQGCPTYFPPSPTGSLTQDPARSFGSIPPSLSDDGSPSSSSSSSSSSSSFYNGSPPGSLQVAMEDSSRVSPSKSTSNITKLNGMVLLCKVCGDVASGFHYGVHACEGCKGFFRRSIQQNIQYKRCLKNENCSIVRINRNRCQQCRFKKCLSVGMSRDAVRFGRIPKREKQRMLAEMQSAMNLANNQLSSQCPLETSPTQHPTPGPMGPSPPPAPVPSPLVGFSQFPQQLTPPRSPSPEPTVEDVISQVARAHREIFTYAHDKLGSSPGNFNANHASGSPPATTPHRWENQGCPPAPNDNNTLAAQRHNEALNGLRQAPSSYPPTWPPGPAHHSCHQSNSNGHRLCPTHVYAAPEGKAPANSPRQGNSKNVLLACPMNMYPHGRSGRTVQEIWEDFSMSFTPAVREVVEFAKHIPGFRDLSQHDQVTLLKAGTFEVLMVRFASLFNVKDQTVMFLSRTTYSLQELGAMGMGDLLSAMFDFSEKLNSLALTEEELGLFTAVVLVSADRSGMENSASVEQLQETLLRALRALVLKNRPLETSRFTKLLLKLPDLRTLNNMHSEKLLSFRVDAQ
row,Structure (SMILES),activity
1,CCC(C)NC(=O)c1cc(Cl)ccc1OC (configuration not stated),-0.16%
2,CCCn1c(N)c(C(=O)CSc2nc3ccccc3c(=O)n2-c2ccc(OC)cc2)c(=O)[nH]c1=O,-7.88%
3,CC(Sc1nnnn1C)C(=O)NC(=O)NC1CCCCC1 (configuration not stated),6.95%
4,CC(=O)C1(C)N(O)C(C)(C)C(c2cccs2)=[N+]1[O-] (configuration not stated),-3.38%
5,Cc1ccc(CNCc2ccc3c(c2)OCO3)c(C)c1,-1.18%
6,CC1(C)NC(=O)N(CC(=O)Nc2cc(C(F)(F)F)cc(C(F)(F)F)c2)C1=O,3.72%
7,COc1ccccc1CCNC(=O)C1CCN(c2nc(C)cc(C)n2)CC1,2.47%
8,CCOC(=O)c1c(NC(=O)C2CC=CCC2C(=O)O)sc(C)c1CC (configuration not stated),-10.6%
9,COc1ccc(C)cc1NC(=O)NCCCCc1ccccc1,-4.58%
10,CCN(CC)S(=O)(=O)c1cccc(NC(=O)c2ccc(S(=O)(=O)N3CCCC3)cc2)c1,5.55%
11,C/C=C/C=C/C(=O)OCC(=O)Nc1ccc(Cl)cc1,-1.79%
12,COc1ccc(CCNC(=O)CCC(=O)NC2CCCCC2)cc1OC,-2.47%
13,COc1ccc(C(=O)NCC2CCCCC2)cc1S(=O)(=O)N1CCCC1,3.18%
14,COc1ccc(S(=O)(=O)N2CCOCC2)cc1C(=O)Nc1nc2ccccc2s1,46.8% (active)
15,Oc1ccc2ccc3cccc[n+]3c2c1,34.3% (active)
16,O=C(CN1CCCc2ccccc21)NCc1ccc(F)cc1,0.36%
17,CCC(C)NC(=O)C1c2ccccc2C(=O)N1Cc1ccccc1 (configuration not stated),-2.38%
18,COc1cccc(CN(C)CC(=O)NCc2ccccc2Cl)c1OC,-3.26%
19,CCOC(=O)CNC(=O)CSc1ccc2nnc(-c3cccnc3)n2n1,3.05%

row,Structure (SMILES),activity
1,CCCCNC(=O)CSc1nccn1Cc1ccccc1,-5.53%
2,CC(=O)c1ccc(S(=O)(=O)N2CCN(c3nc4c(C)c(C)ccc4cc3C#N)CC2)cc1,223% (active)
3,Cc1ccc(NS(=O)(=O)c2ccc(-c3ccc(=O)[nH]n3)o2)c(C)c1,1.28%
4,CCOC(=O)C1=CN(Cc2ccc(Br)cc2)S(=O)(=O)N(C)C1C (configuration not stated),-0.38%
5,O=C(CSc1ccccn1)N1CCN(S(=O)(=O)c2ccc(Cl)cc2)CC1,-4.04%
6,CCC(C)[C@H]1COCCS(=O)(=O)N1Cc1ccc(C)cc1 (some centres not stated),-5%
7,COc1ccc(-n2c(COc3ccc(C)cc3)nnc2SCC(=O)Nc2ccc(Oc3ccccc3)cc2)cc1,-3.25%
8,COC(=O)c1ccc(OCC(O)CN(CCO)CC(O)Cn2ccc3ccccc32)cc1 (configuration not stated),4.36%
9,COc1cc(OC)c2c(-c3cccc(-c4cccc(N)c4)c3)cc(=O)oc2c1,-9.12%
10,COc1ccc(C(=O)N2CCCN(C)CC2)c(OC)c1,1.46%
11,C=CCN(Cc1ccc2c(c1)OCO2)C(C#CC1CC1)C(C)(C)C (configuration not stated),0.61%
12,CN(C(=O)CSc1nnc(-c2n[nH]c3ccccc23)o1)c1ccccc1,-0.39%
13,CC1(C)CC2CC(C)(CN2c2ncnc3ccc(Br)cc23)C1 (configuration not stated),20.4% (active)
14,CCn1c(=O)n2n(c1=O)[C@@]1(C=C3CCCC[C@H]32)N=C(NC(=O)c2ccccc2)N(Cc2ccccc2)[C@H]1Cc1ccccc1,-9.89%
15,O=C(Nn1cnc2ccccc2c1=O)c1ccc(F)cc1Cl,-3.38%
16,O=C(CSc1nnc(-c2cccc(Cl)c2)n1Cc1ccco1)Nc1ccc(OCc2ccccc2)cc1,4.77%
17,c1ccc2c(-c3nn4nnnc4c4ccccc34)cccc2c1,28.7% (active)
18,CCCc1nc(SCC(=O)Nc2ccc(S(=O)(=O)N(C)C)cc2)c2ccccc2n1,28% (active)
19,Cc1cc(Br)cn2c(Cc3ccccc3C(F)(F)F)c(-c3ccc(C#N)cc3)nc12,16.1%

row,Structure (SMILES),activity
1,Cn1c(=O)c2c(-c3cccc(Br)c3)c(C#N)c(N)nc2n(C)c1=O,-4.07%
2,COCc1cc(C)nc(Nc2cc(C)ccc2C)c1C#N,1.3%
3,Cc1ccc(-n2c(SCC(=O)NCCC3=CCCCC3)nc3n[nH]c(C)c3c2=N)cc1Cl,34.3% (active)
4,CN(C)S(=O)(=O)c1ccc(NC(=O)COC(=O)c2n[nH]c3ccccc23)cc1,1.34%
5,N#C/C(C(=O)N1CCOCC1)=C1/SC(Cc2ccc(F)cc2)C(=O)N1c1ccccc1 (configuration not stated),5.35%
6,Cc1cc(C(=O)OCC(=O)Nc2ccc(F)c(F)c2)c(C)o1,4.64%
7,CCOC(=O)Cn1c(=O)oc2cc(S(=O)(=O)NCC3CCCO3)ccc21 (configuration not stated),-1.52%
8,O=C(CNC(=O)c1ccc(Cl)cc1Cl)NCC(=O)Nc1ccccc1N1CCOCC1,-3.17%
9,CC(C(=O)O)c1ccc(C2CCCCC2)c2ccccc12 (configuration not stated),-0.34%
10,COCCCNC(=O)CN1CCN(Cc2ccccc2Cl)C1=O,-7.51%
11,COc1ccc(CCNc2nc3ccc(C)cc3n3cnnc23)cc1OC,41.9% (active)
12,CCOc1ccc2cc(C#N)c(SCC(=O)OC)nc2c1,116% (active)
13,C=C(C)C1CC=C(C)/C(=N/NC(=O)CCCNc2cccc(C)c2)C1 (configuration not stated),-3.69%
14,COc1ccc(CN(CCN2CCOCC2)C(=O)c2ccc(C)cc2)cc1OC,-7.19%
15,Cc1nn(C)cc1N1C(=O)c2cccc3c(N)ccc(c23)C1=O,153% (active)
16,CC12CCC(=O)C=C1CCC1C2[C@@H](O)CC2(C)C1CC[C@]2(O)C(=O)COP(=O)(O)O (some centres not stated),1.93%
17,C=CCOC/C=C/C#CCN(CC=C)Cc1ccc(OC)cc1OC,6.98%
18,C[n+]1ccc(/C=C/c2c[nH]c3ccccc23)cc1,169% (active)
19,CC(C)(C)NC(=O)C(c1cccnc1)N(C(=O)c1cnco1)c1ccc(C(C)(C)C)cc1 (configuration not stated),0.3%
